Data reported in PubChem BioAssay AID1259415 (National Center for Advancing Translational Sciences (NCATS), 2018).
In all, about 410,000 compounds went through this assay and about 18,000 (4.4%) were called active. Another 7% or so got no clear call; they are omitted. The list comes from a sample in which actives are over-represented; it also holds similar structures and randomly drawn compounds. Unmarked numbers belong to inactive results. Cut-off read from the data, not from the text of the source: active = activity change below about -60%; inconclusive = no clear call, values can overlap the other calls; inactive = above about -39%.

Experiment: qHTS Assay for inhibitors of the human cytomegalovirus (HCMV)
Settings: HFF cells, HCMV-luciferase reporter, 72 h; at 57.5 µM; active compounds read low
How it was run: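 After 16 h attachment at 37C, HFF cells received test compound and HCMV-luciferase (1 PFU/cell); reporter luminescence read 72 h later, data normalized against buffer-only and known inhibitor Salinomycin.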
% is set by controls: 0 for no effect and ±100 for the full control effect.

SMILES | activity change, negative = inhibition
Cc1ccc(S(=O)(=O)N2C[C@@H]3CCCC[C@@H]3[C@@H](C)[C@H]2c2cn(Cc3ccccc3)c3ccc(F)cc23)cc1 | -65.2% (active)
Cc1ccc(-c2nn3c(=O)cc(CN4CCN(C(=O)Nc5cccc(C(F)(F)F)c5)CC4)nc3s2)cc1 | 10.5%
Cn1c(CCC(=O)OCC(=O)NCc2ccccc2Cl)nc(=O)c2ccccc21 | 14.9%
O=C(COC(=O)Cc1c[nH]c2ccccc12)NCCc1ccccc1 | 10.5%
CCCCN1CCNC1=S | 47%
CC(=O)NC(c1cccs1)c1cc(Br)c2cccnc2c1O (stereo not given) | -100% (active)
COc1cc(OC)c(OC)cc1/C=C/c1nc2cc3ccccc3cc2c(=O)n1-c1ccc(F)c(Cl)c1 | 11%
c1ccc(CSCCc2ccncc2)cc1 | -24.8%
COc1ccc(NC(=O)CSc2nccn2C2CCCC2)cc1OC | -35.1%
O=C(O)c1ccc2c3c(cccc13)C(=O)N(OS(=O)(=O)c1ccccc1)C2=O | -101% (active)
CN(Cc1ccccc1)C(=O)c1cn(C)c2ccc(S(=O)(=O)N3CCCCC3)cc2c1=O | -4.78%
Cc1ccc(CC(=O)Nc2cccc(C#N)c2)cc1 | 6.08%
CC(C)Oc1ccc(S(=O)(=O)N2CCOCC2)cc1NC(=O)C1CCCC1 | 36.7%
CCC(=O)N1c2ccccc2CC1C(=O)N1CCN(c2ccccc2)CC1 (stereo not given) | 2.26%
CCCCOC(=O)CCCc1ccc([N+](=O)[O-])cc1[N+](=O)[O-] | -14.8%
CCOc1ccc(C2CC(=O)c3c([nH]c(C(=O)OCc4ccccc4)c3C)C2)cc1 (stereo not given) | -87.7% (active)
COc1ccc(C(=O)NC2CC(C)(C)Cc3c2cnn3-c2ccccc2)c(OC)c1 (stereo not given) | -62.5% (active)
COc1cc(OC)cc(-c2c(C#Cc3ccsc3)c3cc(-c4ccc(SC)cc4)ccc3n2C)c1 | -6.32%
COc1ccc(C(CNC(=O)c2ccc(NS(=O)(=O)c3ccc(F)c(C)c3)cc2)N(C)C)cc1 (stereo not given) | -9.49%
CCC(=O)Nc1nc2ccccc2n1Cc1ccccc1C | -81.6% (active)
O=C(NCCc1ccccc1)/C(=C\c1ccc([N+](=O)[O-])cc1)NC(=O)c1ccccc1 | -102% (active)
COc1ccc(N(C)S(=O)(=O)c2ccc3c(c2)CC(C)N3C(=O)C2CC2)c(OC)c1 (stereo not given) | -22.8%
C/C(=C/c1ccccc1)C(=O)N1CCN(c2ccccc2)CC1 | -16.3%

SMILES | activity change, negative = inhibition
CSc1ccccc1NC(=O)CN(C)CC(=O)Nc1cccc(Br)c1 | -99.6% (active)
CCOC(=O)C(Cc1ccccc1)NC(=O)CCc1c(C)nc2c(c(C)nn2-c2ccc(C)c(C)c2)c1C (stereo not given) | 35.7%
COc1ccc2c(CC(=O)N3CCc4cc(OC)c(OC)cc4C3)coc2c1 | -13.1%
COc1cc(C(=O)NNC(=O)c2ccc(S(=O)(=O)N3CCCCC3)cc2)cc(OC)c1OC | 41.5%
Cc1ccsc1C(=O)NNC(=O)COc1ccc(Br)cc1 | -16.1%
O=c1cc(COc2cccc(C(F)(F)F)c2)nc2sc3c(n12)CCCC3 | -0.855%
CC(C)C(=O)Nc1nc2c(s1)CC(C(C)(C)C)CC2 (stereo not given) | 36.6%
COc1ccc(Cl)cc1NC(=O)CSc1nc2ccccc2c2nc(-c3ccccc3)nn12 | 11.6%
Cc1cccc(C(=O)OC(C)C(=O)NC2CCCc3ccccc32)c1O (stereo not given) | -10.7%
CCOc1ccccc1C(=O)Nc1ccc(S(=O)(=O)N2CCCCC2c2cccnc2)cc1 (stereo not given) | -33.6%
COc1ccccc1NC(=O)COc1ccc(C(=O)OCC(=O)N(C(C)C)C(C)C)cc1OC | -9.98%
Brc1ccc2ncnc(NCc3cccnc3)c2c1 | -65.9% (active)
CCN1CCN(Cc2nc3c(c(=O)n(C)c(=O)n3C)n2CC(=O)c2ccccc2)CC1 | -5.14%
O=C(NCCCc1ccccc1)C(=O)c1c[nH]c2ccccc12 | 21.3%
COc1cc(C(=O)N2CCN(c3ccc(Nc4ccc(C)cc4)nn3)CC2)cc(OC)c1OC | 36.3%
CCCN(c1ccc(C)cc1)c1nc(=O)c2cccnc2s1 | -20.6%
CCOc1ccc(NC(=O)CSc2nc3ccccc3c(=O)n2Cc2cccs2)cc1 | -62.8% (active)
CC(C)OC(=O)c1sc2nc3c(cc2c1N)C(=O)CCC3 | 45.7%
CC1(C)CC(=O)c2cc(OCC(=O)NCC3CCCO3)ccc2O1 (stereo not given) | 55.1%
Cc1ccsc1C1C(C#N)=C(N)OC2=C1C(=O)CC(C)C2 (stereo not given) | 68.7%
Cc1nn(CC(=O)Nc2ccc(C#N)cc2)c(C)c1[N+](=O)[O-] | -33.6%
CC1CCCN(CCOCCOc2ccccc2-c2ccccc2)C1 (stereo not given) | -71.7% (active)
CCN(CC(=O)Nc1c(F)cccc1F)C(=O)CN1c2cccc3cccc(c23)S1(=O)=O | -81.2% (active)

SMILES | activity change, negative = inhibition
COCC(C)n1c(SCC(=O)NC2CCCCC2C)nc2ccccc2c1=O (stereo not given) | -19.2%
Cc1cc(C)cc(Oc2nc3c(C)cccn3c(=O)c2/C=C(\C#N)C(=O)NC2CCS(=O)(=O)C2)c1 (stereo not given) | 44.8%
COc1ccc(-c2c(C)c3ccc(O)c(CN4CCN(C)CC4)c3oc2=O)cc1OC | 5.43%
CCc1nc2c(cnn2-c2ccc(C)cc2)c(=O)n1-c1ccc(C)cc1 | -37.2%
CSc1ccc(CCNC(=O)c2cnn(-c3ccccc3)c2-n2cccc2)cc1 | -13.5%
CCOC(=O)C(=Cc1ccccc1OC)C(=O)OCC | -65.2% (active)
CN(C)S(=O)(=O)c1ccc(C(=O)NCC(C)(C)N2CCOCC2)cc1 | -39.4%
CCN(CC)c1nn2c(=O)c(C(=O)NCCc3ccccc3)cnc2s1 | 3.6%
Cc1cc(C)cc(-n2c(SCC(=O)NCC3CCCO3)nc3c([nH]c4ccccc43)c2=O)c1 (stereo not given) | 10.8%
COc1cc(OC)cc(-c2nc3ccccc3c(=O)n2NC(=O)c2cccnc2Cl)c1 | -24.5%
CCOc1ccc(N(CC)S(=O)(=O)N2CCCC(C(=O)Nc3ccc(C(C)=O)cc3)C2)cc1 (stereo not given) | 11.4%
Cc1ccc(Nc2c(-c3ccc(C)s3)nc3ccccn23)cc1 | 74.5%
COc1ccccc1NC(=O)Cn1cnc2ccc(S(=O)(=O)N3CCC(C)CC3)cc2c1=O | -5.25%
Cc1ccccc1NC(=O)C1CCCN(C(=O)NCc2ccccc2)C1 (stereo not given) | -18.4%
CCC(c1nc2ccccc2[nH]1)n1c(=O)c(-c2cccs2)nc2ccccc21 (stereo not given) | -2.85%
CC(=O)c1ccc(NS(=O)(=O)c2ccc(-c3cc(C)no3)s2)cc1 | 0%
Cc1ccc(SCC(=O)Nc2ccc3oc(-c4ccccc4F)nc3c2)cc1 | 68.8%
C=C1CCN([C@H](C(=O)NCc2cc(OC)c(OC)c(OC)c2)C(C)C)S(=O)(=O)c2ccccc21 | 9.82%
CCOC(=O)c1c(-c2ccc(C)cc2)csc1/N=C(\C)C1=C(O)c2ccccc2C1=O | -62.8% (active)
Fc1ccccc1-c1noc2nc(OCc3ccc(OC(F)F)cc3)ccc12 | 7.83%
CC(=O)c1ccc(NC(=O)c2nc(-c3ccc(C)cc3)n3c2CCCCC3)cc1 | -8.98%
O=C(Nc1c(Br)cc2c(c1Br)Cc1cc([N+](=O)[O-])ccc1-2)C(Cl)Cl | -31.6%
Cc1ccc(CSc2oc(-c3cccs3)nc2S(=O)(=O)c2ccc(C)cc2)cc1 | 12.7%

SMILES | activity change, negative = inhibition
CCN(CC(=O)Nc1cccc(S(N)(=O)=O)c1)Cc1nc2ccccc2c(=O)[nH]1 | -27.6%
Cn1c2ccccc2c(=O)c2c(=O)n(Cc3ccco3)c(COc3ccccc3)nc21 | -81.5% (active)
CC(C)c1ccc(NC(=O)c2ccc3c(O)c(S(=O)(=O)c4ccccc4)c(=O)[nH]c3c2)cc1 | 2.46%
COc1cccc(CNS(=O)(=O)c2ccc3c(c2)N(C(C)=O)CCS3)c1 | -73.4% (active)
CCOc1cc(C(C(=O)NCC2CCCO2)N(C(=O)Cn2nnc3ccccc32)c2cccc(OC)c2)ccc1O (stereo not given) | -8.64%
CCOc1ccc(CCNC(=O)c2csc3c2CCCCC3)cc1 | -5.3%
COc1ccc2c(C)c(CCC(=O)NCc3ccc(OC)c(OC)c3)c(=O)oc2c1 | -7.55%
COC(=O)C(O)(c1ccc(NC(=O)c2ccco2)c(OC)c1)C(F)(F)F (stereo not given) | 14.6%
Cc1ccc(C(=O)Nc2ccc(C(=O)O)cc2)cc1S(=O)(=O)Nc1ccccc1 | 6.44%
CN(c1ccc2nc3ccccc3c(=O)n2n1)C1CCCCC1 | -90% (active)
CC(C)C12CN3CC(C(C)C)(CN(C1)C3c1ccc(OCc3ccccc3)cc1)C2=O (stereo not given) | -7.28%
Cc1cc2c(cc1C)C(c1cccc(OC(C)C)c1)CC(=O)N2 (stereo not given) | -38.7%
CCN1CCN(c2ccc([N+](=O)[O-])cc2C#N)CC1 | -36.6%
Oc1ccc(Br)cc1/C=N/Nc1ccccn1 | -97% (active)
CC1(C(=O)NCC2CCOCC2)Cc2c(-c3cccc(C(N)=O)c3)ccnc2O1 (stereo not given) | 28.9%
COc1ccccc1CN1CCC(CNC(=O)c2cnn(-c3cccc(Cl)c3)c2C2CCN(C(=O)OC(C)(C)C)CC2)CC1 | -108% (active)
Cc1nc(SCCOc2ccc(Cl)cc2)[nH]c(=O)c1Cc1ccccc1 | -7.29%
O=C(Nc1cccc(S(=O)(=O)N2CCCC2)c1)c1cncc(Br)c1 | -5.81%
COc1ccc(S(=O)(=O)c2cn(C)c3cc(N4CCCCC4)c(F)cc3c2=O)cc1 | -2.52%
CCOc1ccc(S(=O)(=O)c2cn(Cc3ccccc3)c3ccc(OCC)cc3c2=O)cc1 | -13.1%
O=C1NC(=Nc2ccc(Cl)cc2)SC1Cc1cccc(Cl)c1Cl (stereo not given) | -64.5% (active)
